{"source": "the supplement of paper PMC11732987", "about": "“Enantioselective OTUD7B fragment discovery through chemoproteomics screening and high-throughput optimisation” (Communications Chemistry, 2025)", "experiment_in_all_cases": "log2 ratio of Biotin-Ahx-Ub-VS probe labelling (fragment/DMSO); higher = less target engagement (more negative = stronger competition), active = hit call of the paper (q ≤ 0.05, log2 ratio ≤ -1)", "settings_in_all_cases": "compound concentration: 200 uM; treatment time: 3 h", "key": {"USP42": {"molecular_target": "T1, USP42 (UniProt Q9H9J4)", "T1 sequence (whole entry)": "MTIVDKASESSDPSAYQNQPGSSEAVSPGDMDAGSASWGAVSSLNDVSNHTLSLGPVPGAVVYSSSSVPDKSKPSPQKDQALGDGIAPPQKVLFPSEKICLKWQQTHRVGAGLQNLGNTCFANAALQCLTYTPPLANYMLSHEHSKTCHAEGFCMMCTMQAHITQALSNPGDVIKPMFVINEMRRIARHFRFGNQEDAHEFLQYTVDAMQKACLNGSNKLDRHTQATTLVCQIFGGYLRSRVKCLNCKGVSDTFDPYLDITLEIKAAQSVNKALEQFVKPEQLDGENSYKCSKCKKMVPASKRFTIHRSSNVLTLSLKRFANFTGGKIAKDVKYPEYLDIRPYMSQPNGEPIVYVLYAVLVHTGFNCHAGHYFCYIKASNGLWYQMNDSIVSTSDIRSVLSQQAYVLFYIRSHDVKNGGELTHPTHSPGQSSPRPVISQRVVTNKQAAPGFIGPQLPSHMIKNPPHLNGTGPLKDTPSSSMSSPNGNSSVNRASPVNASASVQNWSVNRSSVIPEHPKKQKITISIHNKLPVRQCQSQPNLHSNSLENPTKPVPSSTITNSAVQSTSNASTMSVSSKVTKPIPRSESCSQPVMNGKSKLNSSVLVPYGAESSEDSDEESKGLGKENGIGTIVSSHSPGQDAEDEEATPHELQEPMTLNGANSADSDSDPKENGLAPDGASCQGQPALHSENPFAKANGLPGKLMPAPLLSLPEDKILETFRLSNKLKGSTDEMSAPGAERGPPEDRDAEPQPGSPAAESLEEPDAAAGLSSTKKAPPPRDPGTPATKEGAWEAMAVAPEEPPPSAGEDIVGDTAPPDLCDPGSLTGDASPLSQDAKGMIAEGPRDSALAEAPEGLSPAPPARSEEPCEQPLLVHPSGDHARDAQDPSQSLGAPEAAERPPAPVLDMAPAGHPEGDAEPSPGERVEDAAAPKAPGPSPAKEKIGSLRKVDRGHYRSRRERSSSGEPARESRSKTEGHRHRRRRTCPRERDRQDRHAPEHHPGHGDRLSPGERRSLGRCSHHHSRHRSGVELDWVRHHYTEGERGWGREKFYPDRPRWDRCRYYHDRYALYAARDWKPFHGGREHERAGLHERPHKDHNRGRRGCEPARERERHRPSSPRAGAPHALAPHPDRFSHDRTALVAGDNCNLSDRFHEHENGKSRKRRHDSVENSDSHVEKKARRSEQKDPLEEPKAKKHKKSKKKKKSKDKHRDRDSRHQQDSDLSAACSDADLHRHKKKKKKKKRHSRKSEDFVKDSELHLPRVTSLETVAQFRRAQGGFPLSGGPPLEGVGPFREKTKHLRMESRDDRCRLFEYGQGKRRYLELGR", "outline": "(§1)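 HEK293T lysate (495 µg per sample, in Tris/CHAPS/IGEPAL buffer with protease inhibitors) was treated in triplicate with fragment at 200 µM or with DMSO for 3 h. It was then treated with Biotin-Ahx-Ub-VS (0.5 µM final) for 1 h. Labelled DUBs were NeutrAvidin-enriched, digested with LysC and trypsin, and run by diaPASEF LC-MS/MS. Spectronaut label-free quantities were global-median-normalised. Values are average log2 ratios fragment/DMSO by unpaired t-test, using proteins with ≥2 unique peptides.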"}, "USP46": {"molecular_target": "USP46 (UniProt P62068)", "sequence (P62068 whole entry)": "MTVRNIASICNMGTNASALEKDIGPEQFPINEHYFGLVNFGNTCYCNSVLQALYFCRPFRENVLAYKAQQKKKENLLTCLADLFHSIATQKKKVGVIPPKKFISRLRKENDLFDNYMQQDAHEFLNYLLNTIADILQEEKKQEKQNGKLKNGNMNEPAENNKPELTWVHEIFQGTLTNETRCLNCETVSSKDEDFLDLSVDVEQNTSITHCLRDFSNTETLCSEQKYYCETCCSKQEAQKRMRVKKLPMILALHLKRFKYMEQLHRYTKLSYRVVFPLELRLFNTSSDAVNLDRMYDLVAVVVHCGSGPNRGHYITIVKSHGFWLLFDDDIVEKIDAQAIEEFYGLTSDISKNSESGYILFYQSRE", "outline": "as §1"}, "USP47": {"molecular_target": "T2, USP47 (UniProt Q96K76)", "T2 sequence (whole entry)": "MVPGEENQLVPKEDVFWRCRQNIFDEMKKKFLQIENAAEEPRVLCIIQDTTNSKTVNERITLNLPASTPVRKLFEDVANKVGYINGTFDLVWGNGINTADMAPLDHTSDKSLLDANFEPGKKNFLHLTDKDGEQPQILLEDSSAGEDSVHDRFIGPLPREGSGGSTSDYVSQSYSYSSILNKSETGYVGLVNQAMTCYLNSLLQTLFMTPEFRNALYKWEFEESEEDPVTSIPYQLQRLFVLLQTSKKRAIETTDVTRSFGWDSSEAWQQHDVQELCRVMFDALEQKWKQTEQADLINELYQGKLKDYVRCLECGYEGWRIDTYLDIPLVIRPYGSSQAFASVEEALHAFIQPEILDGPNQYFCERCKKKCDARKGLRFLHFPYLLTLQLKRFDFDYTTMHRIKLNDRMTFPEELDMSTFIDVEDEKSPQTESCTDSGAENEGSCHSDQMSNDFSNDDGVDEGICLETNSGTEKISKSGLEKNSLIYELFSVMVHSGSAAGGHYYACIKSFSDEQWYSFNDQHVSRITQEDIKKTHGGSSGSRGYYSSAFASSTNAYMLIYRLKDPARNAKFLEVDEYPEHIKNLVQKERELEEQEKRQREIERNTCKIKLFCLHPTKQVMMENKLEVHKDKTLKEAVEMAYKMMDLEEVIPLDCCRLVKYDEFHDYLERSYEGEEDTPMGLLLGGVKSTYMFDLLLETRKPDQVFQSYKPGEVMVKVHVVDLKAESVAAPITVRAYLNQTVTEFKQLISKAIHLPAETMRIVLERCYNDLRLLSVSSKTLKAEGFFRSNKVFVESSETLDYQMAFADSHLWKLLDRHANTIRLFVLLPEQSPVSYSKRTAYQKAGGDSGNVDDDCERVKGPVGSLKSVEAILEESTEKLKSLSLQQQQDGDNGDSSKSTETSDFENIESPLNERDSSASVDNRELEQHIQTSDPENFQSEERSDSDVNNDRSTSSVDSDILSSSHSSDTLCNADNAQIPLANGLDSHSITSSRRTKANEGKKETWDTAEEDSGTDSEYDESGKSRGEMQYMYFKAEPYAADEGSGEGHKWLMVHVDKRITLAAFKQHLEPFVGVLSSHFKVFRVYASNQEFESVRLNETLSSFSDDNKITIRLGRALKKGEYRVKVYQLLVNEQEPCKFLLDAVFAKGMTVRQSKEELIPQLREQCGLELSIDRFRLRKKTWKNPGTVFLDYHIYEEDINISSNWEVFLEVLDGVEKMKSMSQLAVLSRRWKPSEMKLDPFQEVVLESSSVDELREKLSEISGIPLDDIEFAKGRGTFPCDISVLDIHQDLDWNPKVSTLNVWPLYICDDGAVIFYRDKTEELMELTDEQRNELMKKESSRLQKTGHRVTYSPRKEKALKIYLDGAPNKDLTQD", "outline": "as §1"}, "USP48": {"molecular_target": "T3, USP48 (UniProt Q86UV5)", "T3 sequence (whole entry)": "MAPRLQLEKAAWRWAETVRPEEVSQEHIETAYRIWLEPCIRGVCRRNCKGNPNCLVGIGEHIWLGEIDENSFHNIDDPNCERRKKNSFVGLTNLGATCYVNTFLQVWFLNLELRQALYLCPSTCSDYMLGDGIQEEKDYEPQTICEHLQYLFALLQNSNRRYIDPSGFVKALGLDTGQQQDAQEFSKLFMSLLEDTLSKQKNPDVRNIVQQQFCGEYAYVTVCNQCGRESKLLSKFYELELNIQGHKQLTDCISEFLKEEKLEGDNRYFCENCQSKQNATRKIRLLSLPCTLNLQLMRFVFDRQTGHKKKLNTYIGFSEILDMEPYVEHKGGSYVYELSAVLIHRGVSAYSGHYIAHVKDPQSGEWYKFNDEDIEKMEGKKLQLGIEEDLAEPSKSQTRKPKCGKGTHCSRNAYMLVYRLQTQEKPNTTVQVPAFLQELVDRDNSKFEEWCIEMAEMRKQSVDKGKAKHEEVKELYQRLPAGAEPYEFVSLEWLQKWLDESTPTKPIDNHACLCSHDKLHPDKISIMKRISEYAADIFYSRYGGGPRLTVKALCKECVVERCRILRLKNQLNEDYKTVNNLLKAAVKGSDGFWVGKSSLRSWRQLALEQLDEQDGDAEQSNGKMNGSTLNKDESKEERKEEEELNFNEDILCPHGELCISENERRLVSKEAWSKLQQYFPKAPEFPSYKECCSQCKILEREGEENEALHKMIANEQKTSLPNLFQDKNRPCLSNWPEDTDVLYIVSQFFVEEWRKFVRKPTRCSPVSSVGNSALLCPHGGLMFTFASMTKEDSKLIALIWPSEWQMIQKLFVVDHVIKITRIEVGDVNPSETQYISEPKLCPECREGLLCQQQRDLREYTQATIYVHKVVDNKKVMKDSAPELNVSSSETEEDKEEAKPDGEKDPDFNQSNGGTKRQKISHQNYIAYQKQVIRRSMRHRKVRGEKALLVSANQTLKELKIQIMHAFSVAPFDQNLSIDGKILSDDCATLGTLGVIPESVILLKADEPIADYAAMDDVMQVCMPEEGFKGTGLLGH", "outline": "as §1"}, "USP5": {"molecular_target": "T4, USP5 (UniProt P45974)", "T4 sequence (whole entry)": "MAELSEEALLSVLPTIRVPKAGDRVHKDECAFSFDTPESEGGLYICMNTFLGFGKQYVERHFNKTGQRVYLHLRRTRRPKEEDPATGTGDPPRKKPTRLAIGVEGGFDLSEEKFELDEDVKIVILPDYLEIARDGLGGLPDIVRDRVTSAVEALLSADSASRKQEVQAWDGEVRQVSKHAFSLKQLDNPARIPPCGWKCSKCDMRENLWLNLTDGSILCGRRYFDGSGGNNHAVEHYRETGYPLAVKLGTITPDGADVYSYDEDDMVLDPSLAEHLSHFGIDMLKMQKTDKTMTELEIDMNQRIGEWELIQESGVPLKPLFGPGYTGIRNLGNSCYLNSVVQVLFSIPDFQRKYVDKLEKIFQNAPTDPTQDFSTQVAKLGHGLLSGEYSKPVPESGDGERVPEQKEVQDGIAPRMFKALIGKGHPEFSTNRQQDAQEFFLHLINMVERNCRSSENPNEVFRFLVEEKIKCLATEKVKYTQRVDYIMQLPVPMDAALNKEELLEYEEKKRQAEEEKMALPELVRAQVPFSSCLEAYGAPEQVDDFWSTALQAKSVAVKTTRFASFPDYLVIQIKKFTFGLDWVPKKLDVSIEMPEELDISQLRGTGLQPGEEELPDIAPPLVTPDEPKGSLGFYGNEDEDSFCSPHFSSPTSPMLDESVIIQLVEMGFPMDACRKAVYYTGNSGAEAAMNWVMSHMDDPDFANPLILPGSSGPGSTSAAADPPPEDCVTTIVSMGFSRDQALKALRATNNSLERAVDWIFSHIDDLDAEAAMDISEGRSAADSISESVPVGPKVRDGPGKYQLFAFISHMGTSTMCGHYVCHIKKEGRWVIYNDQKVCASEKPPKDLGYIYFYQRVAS", "outline": "as §1"}, "USP54": {"molecular_target": "USP54 (UniProt Q70EL1)", "outline": "as §1"}, "USP7": {"molecular_target": "USP7 (UniProt Q93009)", "sequence (Q93009 whole entry, looked up)": "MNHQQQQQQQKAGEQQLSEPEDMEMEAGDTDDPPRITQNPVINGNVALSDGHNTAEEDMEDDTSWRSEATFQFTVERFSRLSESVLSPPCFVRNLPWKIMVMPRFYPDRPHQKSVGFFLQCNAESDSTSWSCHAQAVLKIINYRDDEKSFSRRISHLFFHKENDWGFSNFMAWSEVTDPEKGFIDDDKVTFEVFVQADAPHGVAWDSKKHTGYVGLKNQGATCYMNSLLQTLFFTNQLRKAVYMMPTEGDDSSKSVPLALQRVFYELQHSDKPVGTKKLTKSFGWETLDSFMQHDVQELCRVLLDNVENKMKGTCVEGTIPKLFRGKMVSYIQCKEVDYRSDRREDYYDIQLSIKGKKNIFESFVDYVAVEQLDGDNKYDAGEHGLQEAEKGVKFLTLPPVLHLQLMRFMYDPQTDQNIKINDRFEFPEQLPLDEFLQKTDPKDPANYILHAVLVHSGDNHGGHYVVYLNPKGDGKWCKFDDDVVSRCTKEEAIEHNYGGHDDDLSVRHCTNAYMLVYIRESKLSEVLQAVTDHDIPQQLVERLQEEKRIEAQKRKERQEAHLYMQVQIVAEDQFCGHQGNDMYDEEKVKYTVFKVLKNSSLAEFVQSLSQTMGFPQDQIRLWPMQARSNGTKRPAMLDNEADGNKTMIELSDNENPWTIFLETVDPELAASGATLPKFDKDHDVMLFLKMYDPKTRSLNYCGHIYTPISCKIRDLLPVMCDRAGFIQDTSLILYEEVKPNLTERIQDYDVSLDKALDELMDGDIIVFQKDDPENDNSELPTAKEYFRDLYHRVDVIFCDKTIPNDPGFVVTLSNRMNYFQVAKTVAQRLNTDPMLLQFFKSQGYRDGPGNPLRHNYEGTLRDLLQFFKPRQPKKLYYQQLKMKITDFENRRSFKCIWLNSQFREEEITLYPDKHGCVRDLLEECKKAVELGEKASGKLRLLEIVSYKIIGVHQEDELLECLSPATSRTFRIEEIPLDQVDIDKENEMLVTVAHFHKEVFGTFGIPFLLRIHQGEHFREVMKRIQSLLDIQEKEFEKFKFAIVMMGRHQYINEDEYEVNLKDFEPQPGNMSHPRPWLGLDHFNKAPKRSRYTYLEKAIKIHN", "outline": "as §1"}, "USP8": {"molecular_target": "T5, USP8 (UniProt P40818)", "T5 sequence (whole entry)": "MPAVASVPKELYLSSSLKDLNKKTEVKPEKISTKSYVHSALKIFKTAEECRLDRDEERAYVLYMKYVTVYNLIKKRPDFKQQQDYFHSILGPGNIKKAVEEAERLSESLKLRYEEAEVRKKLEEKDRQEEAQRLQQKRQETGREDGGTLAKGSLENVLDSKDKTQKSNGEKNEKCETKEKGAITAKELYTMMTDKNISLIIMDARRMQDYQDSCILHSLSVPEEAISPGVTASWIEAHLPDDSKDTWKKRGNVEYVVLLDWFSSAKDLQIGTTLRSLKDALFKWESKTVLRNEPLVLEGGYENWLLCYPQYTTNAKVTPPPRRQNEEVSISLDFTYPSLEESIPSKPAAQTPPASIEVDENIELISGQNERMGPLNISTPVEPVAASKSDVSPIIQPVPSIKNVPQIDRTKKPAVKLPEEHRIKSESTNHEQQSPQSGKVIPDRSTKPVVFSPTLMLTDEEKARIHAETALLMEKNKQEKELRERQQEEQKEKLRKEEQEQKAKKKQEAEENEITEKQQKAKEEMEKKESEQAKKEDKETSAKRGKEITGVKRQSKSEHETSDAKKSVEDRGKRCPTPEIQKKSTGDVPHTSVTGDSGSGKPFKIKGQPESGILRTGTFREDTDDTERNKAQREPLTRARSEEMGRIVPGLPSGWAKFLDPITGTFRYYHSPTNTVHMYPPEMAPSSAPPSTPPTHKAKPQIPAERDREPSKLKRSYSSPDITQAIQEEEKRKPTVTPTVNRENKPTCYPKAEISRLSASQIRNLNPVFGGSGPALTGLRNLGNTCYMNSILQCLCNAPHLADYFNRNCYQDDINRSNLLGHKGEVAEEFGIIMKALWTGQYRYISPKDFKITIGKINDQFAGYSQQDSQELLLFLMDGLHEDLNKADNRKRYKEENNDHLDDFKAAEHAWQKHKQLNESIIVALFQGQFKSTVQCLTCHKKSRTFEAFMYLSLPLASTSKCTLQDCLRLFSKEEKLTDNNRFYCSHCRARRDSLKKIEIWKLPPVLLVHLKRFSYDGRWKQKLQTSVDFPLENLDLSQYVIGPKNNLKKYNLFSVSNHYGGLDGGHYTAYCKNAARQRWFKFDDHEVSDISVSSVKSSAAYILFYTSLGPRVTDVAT", "outline": "as §1"}, "USP9X": {"molecular_target": "USP9X (UniProt Q93008)", "sequence (Q93008 whole entry)": "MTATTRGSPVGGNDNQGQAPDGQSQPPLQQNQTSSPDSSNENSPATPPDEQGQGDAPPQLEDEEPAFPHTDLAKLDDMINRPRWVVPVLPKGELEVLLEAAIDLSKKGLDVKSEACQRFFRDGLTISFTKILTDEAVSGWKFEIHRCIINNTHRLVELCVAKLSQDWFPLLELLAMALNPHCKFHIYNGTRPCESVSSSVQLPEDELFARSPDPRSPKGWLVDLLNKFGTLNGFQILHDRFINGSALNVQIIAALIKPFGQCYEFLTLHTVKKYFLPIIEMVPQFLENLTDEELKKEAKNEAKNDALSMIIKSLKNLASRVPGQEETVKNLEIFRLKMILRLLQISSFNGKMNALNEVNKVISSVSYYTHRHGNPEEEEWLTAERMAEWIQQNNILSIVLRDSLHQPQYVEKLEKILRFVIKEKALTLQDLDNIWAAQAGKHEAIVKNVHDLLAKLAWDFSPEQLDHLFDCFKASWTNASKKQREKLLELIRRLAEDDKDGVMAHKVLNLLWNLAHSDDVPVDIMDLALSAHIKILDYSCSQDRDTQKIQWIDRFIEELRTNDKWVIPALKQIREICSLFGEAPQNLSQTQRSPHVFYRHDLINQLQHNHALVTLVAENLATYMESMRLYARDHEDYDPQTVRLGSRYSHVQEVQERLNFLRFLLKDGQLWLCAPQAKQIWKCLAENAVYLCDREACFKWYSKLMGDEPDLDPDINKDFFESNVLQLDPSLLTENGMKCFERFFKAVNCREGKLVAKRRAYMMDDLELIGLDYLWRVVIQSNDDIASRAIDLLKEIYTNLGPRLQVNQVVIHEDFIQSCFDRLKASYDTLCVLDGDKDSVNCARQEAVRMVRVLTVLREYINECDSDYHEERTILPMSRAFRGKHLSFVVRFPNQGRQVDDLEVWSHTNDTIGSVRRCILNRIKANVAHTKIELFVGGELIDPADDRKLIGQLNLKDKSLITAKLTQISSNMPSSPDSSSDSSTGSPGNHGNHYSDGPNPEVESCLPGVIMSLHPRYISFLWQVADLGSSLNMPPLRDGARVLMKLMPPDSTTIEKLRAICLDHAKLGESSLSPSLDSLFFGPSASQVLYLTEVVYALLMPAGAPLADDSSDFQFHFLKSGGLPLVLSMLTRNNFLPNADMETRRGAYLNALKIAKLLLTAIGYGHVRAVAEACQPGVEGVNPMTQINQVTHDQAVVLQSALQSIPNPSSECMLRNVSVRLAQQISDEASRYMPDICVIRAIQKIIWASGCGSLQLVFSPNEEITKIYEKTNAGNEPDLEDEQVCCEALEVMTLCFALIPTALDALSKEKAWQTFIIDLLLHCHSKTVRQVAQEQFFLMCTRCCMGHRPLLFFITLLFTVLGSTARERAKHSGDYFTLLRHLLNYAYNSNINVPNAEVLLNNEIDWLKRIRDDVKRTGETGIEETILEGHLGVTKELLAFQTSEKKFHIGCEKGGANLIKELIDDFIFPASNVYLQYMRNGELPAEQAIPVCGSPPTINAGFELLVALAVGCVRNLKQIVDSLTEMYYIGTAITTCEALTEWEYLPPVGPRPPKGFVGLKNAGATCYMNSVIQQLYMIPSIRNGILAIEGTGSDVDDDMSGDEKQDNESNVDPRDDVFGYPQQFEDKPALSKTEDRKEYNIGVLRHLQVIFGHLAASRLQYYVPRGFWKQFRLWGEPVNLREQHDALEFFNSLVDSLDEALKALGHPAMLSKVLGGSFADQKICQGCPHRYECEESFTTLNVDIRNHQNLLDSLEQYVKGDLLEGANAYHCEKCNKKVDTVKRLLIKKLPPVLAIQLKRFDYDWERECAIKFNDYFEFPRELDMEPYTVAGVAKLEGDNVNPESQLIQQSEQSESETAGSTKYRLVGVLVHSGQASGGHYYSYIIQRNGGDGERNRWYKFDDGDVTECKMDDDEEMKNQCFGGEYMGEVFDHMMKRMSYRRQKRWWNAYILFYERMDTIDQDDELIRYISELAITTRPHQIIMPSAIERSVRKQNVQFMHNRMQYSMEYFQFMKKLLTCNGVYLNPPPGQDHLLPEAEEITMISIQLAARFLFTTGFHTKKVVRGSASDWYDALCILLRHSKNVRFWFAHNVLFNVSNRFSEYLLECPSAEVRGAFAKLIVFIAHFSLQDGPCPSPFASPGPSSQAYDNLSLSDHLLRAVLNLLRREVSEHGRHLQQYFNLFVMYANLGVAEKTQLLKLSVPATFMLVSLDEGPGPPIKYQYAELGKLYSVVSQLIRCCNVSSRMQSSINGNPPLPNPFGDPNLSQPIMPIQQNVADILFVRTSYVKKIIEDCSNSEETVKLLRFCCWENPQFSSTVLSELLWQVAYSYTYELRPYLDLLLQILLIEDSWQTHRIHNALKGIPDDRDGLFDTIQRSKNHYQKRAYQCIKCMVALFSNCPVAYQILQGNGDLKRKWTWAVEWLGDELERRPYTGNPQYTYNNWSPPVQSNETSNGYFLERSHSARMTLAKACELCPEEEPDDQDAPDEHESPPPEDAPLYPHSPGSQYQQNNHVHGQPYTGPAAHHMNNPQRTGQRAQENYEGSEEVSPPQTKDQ", "outline": "as §1"}, "UniProt O00487": {"molecular_target": "UniProt O00487", "sequence (O00487 whole entry)": "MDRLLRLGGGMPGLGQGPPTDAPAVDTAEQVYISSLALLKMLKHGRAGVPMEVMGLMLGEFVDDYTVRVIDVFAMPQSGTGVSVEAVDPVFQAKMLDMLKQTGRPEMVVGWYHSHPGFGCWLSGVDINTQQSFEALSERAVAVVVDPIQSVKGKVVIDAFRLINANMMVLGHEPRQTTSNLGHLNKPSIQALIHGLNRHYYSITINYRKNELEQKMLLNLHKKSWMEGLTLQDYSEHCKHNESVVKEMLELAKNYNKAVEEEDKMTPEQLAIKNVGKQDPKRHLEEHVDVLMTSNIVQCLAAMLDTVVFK", "outline": "as §1"}}, "note": "A number with no mark means an inactive call.", "data": [{"smiles": "N#Cc1ccccc1N1CCN(C(=O)CCl)CC1", "values": [{"measurement": "log2 ratio of Biotin-Ahx-Ub-VS probe labelling", "setting": "USP42", "result": 0.456}, {"measurement": "log2 ratio of Biotin-Ahx-Ub-VS probe labelling", "setting": "USP46", "result": -0.871}, {"measurement": "log2 ratio of Biotin-Ahx-Ub-VS probe labelling", "setting": "USP47", "result": -0.514}, {"measurement": "log2 ratio of Biotin-Ahx-Ub-VS probe labelling", "setting": "USP48", "result": -1.04}, {"measurement": "log2 ratio of Biotin-Ahx-Ub-VS probe labelling", "setting": "USP5", "result": -0.123}, {"measurement": "log2 ratio of Biotin-Ahx-Ub-VS probe labelling", "setting": "USP54", "result": 1.03}, {"measurement": "log2 ratio of Biotin-Ahx-Ub-VS probe labelling", "setting": "USP7", "result": "-1.73 (active)"}, {"measurement": "log2 ratio of Biotin-Ahx-Ub-VS probe labelling", "setting": "USP8", "result": -0.729}, {"measurement": "log2 ratio of Biotin-Ahx-Ub-VS probe labelling", "setting": "USP9X", "result": -0.651}, {"measurement": "log2 ratio of Biotin-Ahx-Ub-VS probe labelling", "setting": "UniProt O00487", "result": 0.0611}]}]}
